Source: PubChem BioAssay AID449762 (Southern Research Specialized Biocontainment Screening …, 2010)
Where “and” joins values, the source holds several entries; their conditions need not be identical. Equal entries are not always repeated. Out of some 330,000 compounds screened, about 1,900 (0.58%) were called active. About 4% were inconclusive and are not listed. The list is a sample of the results. Measured potencies and affinities stand elsewhere. Unmarked numbers belong to inactive results. Rule as the data show it: inconclusive = inhibition above about 70% without an active follow-up result; inactive = below that.

Experiment: M. tuberculosis growth inhibition, HTS (AID 449762);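 also: bacterial growth assessed after seven days of incubation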
Conditions: M. tuberculosis H37Rv growth inhibition, 7H9 media; at 25 µM; stronger effect = higher value

| SMILES | inhibition |
| --- | --- |
| COc1ccc(NC(=S)N(CCCN2CCCC(C)C2)Cc2cccs2)cc1 (configuration not stated) | 6.16% |
| N#Cc1ccc(Cn2ccnc2C(=O)Nc2ccccc2)cc1 | 0.04% |
| CCN(CC)CCN1C(=O)C(=O)/C(=C(/O)c2ccc(S(=O)(=O)N3CCOCC3)cc2)C1c1ccc(C(C)C)cc1 (configuration not stated) | 1.15% |
| CCNCc1nc2cc(OC)c(OC)cc2c(=O)[nH]1 | 2.16% |
| CCOC(=O)c1sc2nc(C)nc(SC(C)C(=O)NC3CC3)c2c1C (configuration not stated) | 44% |
| CCOC(=O)c1sc2nc(C)nc(SCC(=O)NC(C)CCc3ccccc3)c2c1C (configuration not stated) | -5.1% |
| O=C(c1ccc(F)cc1)C(CCCCCC(CN1CCOCC1)C(=O)c1ccc(F)cc1)CN1CCOCC1 (configuration not stated) | 2% |
| COc1ncnc2c1oc1ccccc12 | 6.25% |
| c1cncc(-c2nc3c(ccc4ccccc43)[nH]2)c1 | -6.09% |
| Nc1ccc(-c2nc3c(ccc4ccccc43)[nH]2)cc1 | 6.07% |
| O=C(Nc1ccc(S(=O)(=O)Nc2ccnn2-c2ccccc2)cc1)C(F)(F)F | 56.7% |
| CC(=O)NC(CC(=O)Nc1nc(-c2ccc(N(C)S(C)(=O)=O)cc2)cs1)c1ccccc1 (configuration not stated) | -3.7% |
| CC(C)Nc1nc(-c2ccccc2)nc(-n2ccnc2)n1 | 12.9% |
| CCCCCNc1nc(-c2ccccc2)nc(-n2ccnc2)n1 | -1.97% |
| CCCOc1ccc(-c2nnn(CC(=O)c3ccc4c(c3)OCCO4)n2)cc1 | -6.75% |
| C=CCN1CC[C@]23c4c5ccc(O)c4O[C@H]2C(=O)CC[C@@]3(O)[C@H]1C5 | 29.2% and -16.4% |
| C=CCN1CC[C@]23c4c5ccc(O)c4OC2C(=O)CC[C@@]3(O)C1C5 (some centres not stated) | -3.13% |
| COc1ccc(C(=O)Nc2ccc(OCC(F)(F)C(F)F)c(C(F)(F)F)c2)cc1OC | -1.87% |
| O=C(Nc1ccc(OCC(F)(F)C(F)F)c(C(F)(F)F)c1)c1ccccc1 | 3.85% |
| COc1ccc(S(=O)(=O)N2CCOCC2)cc1NC(=O)CC1CCCC1 | -1.2% |
| O=C(NCc1ccc(F)cc1)Nc1cccc(Cl)c1 | -4.36% |
| CC(C)C(=O)Nc1ccc2c(c1)C(=O)N(CCC(=O)O)C2=O | 3.16% |
| O=C(NCc1ccc2c(c1)OCO2)C1CCCN1S(=O)(=O)c1ccc(Cl)cc1 (configuration not stated) | -0.02% |

| SMILES | inhibition |
| --- | --- |
| CC(=O)Nc1cccc(NC(=S)Nc2cccc(Cl)c2Cl)c1 | 0.32% |
| COc1cc(/C=C2\N=C(C)OC2=O)cc(OC)c1OC | 6.29% |
| COc1cc(/C=C2\SC(c3ccc(C)cc3)=NC2=O)cc(OC)c1OC | -5.86% |
| Cc1cccc(/C=N\NC(=O)c2sccc2-n2cccc2)c1 | 0.5% |
| COC(=O)C1=C(c2cccc(C#N)c2)C[C@@H]2CC[C@H]1N2C(=O)NCCc1ccccc1 | -2.69% |
| NNC(=O)c1sccc1OCc1ccc(Cl)cc1Cl | 39.9% |
| CNC(=S)NNC(=O)c1sccc1OCc1ccc(Cl)cc1Cl | -1.67% |
| CC(C)CC(CO)N1CCN(C(=O)c2ccc(Cl)c(Cl)c2)CCC1=O (configuration not stated) | -0.29% |
| COc1ccc(NC(=O)c2nnn(CC(=O)Nc3ccccc3OC)c2N)c(OC)c1 | -1.76% |
| Cn1cnnc1SCc1ccc(C(=O)N=Nc2c(O)n(C)c3ccccc23)cc1 | -4.97% |
| O=C(N=Nc1c(O)n(Cc2ccccc2)c2ccccc12)c1ccc(O)cc1 | 8.8% |
| CCCCCCC1CCC(C(=O)Nn2c(C)nc3ccccc3c2=O)CC1 (configuration not stated) | 12.2% |
| Cc1nc2ccccc2c(=O)n1NC(=O)C1CC1 | 4.78% |
| COc1ccc(NC(=O)C2CC(c3c(F)cccc3Cl)=NO2)cc1 (configuration not stated) | 0.25% |
| COc1ccc(OCCOc2cccc(C=C3C(=O)NC(=O)NC3=O)c2)cc1 | 21.3% |
| O=C(COc1ccc(Cl)cc1)NCCNC(=O)c1cnccn1 | 5.05% |
| O=C(NCC(c1ccco1)N1CCc2ccccc21)C(=O)Nc1ccccc1F (configuration not stated) | 8.05% |
| CCC(C(=O)O)n1nnc(-c2ccc(-c3ccc(OC)cc3)cc2)n1 (configuration not stated) | 4.02% |
| CCCCOc1ccc(-c2nnn(CC(=O)Nc3ncc(CC(=O)OCC)s3)n2)cc1 | 4.47% |
| CC1Cc2ccccc2N1C(=O)CN1CCC(C(N)=O)CC1 (configuration not stated) | 0.29% |
| O=C(NCc1ccccc1)c1ccc2c(=O)[nH]c3c(C(=O)NCC4CCCO4)sc(=S)n3c2c1 (configuration not stated) | 9.46% |
| Cc1ccc(CNC(=O)c2ccc3c(=O)[nH]c4c(C(=O)NCC5CCCO5)sc(=S)n4c3c2)cc1 (configuration not stated) | 6.08% |
| COC(=O)c1ccc(NC(=S)N2CCN(Cc3ccccc3Cl)CC2)cc1 | 3.97% |

| SMILES | inhibition |
| --- | --- |
| COc1ccc(OC)c(NC(=O)CSc2nc(N3CCOCC3)nc(N3CCOCC3)n2)c1 | -13% |
| COc1ccc(Nc2ncc3c(n2)CC(c2ccc(C)cc2)CC3=O)cc1 (configuration not stated) | 11% |
| COc1ccc(Nc2ncc3c(n2)CC(c2ccc(OC)cc2)CC3=O)cc1 (configuration not stated) | 5.93% |
| CC(=O)c1c(COC(=O)c2cccc(C)c2)nc2ccccc2[n+]1[O-] | -1.11% |
| CC(=O)c1c(N2CCCCC2)nc(=S)n(-c2ccccc2)c1C | -9.27% |
| CN1CCC(N(C)C(=O)c2ccc(Cl)c(S(=O)(=O)Nc3cc(Cl)ccc3Cl)c2)CC1 | -3.22% |
| O=C(CCCN1C(=O)c2cccnc2C1=O)N1CC(=O)N(CCc2ccccc2)C(=O)C1 | 2.7% |
| CC1CCN(CCNC(=O)C2CCN(S(=O)(=O)c3cccc4nsnc34)CC2)CC1 | -5.73% |
| O=C(Cn1ncc(N2CCCC2)c(Cl)c1=O)c1ccc(Cl)cc1 | -5.18% |
| CO/N=C(\Cn1ncc(N2CCOCC2)c(Br)c1=O)c1ccc(Cl)cc1 | -12.1% |
| O=C(NCCC(=O)N1CCC2(CC1)NCCc1[nH]cnc12)c1cccc(C(F)(F)F)c1 | -1.8% |
| CS(=O)(=O)Nc1ccc(C2=NN(C(=O)c3ccco3)C(c3ccccc3)C2)cc1 (configuration not stated) | 2.8% |
| C=CCSC1=N/C(=C/c2ccsc2)C(=O)N1c1ccccc1 | -5.05% |
| Cc1cc(C)n(-c2ccc(C(=O)NCc3ccc4c(c3)OCO4)cc2)n1 | 8.5% |
| Cc1cc(C)n(-c2ccc(C(=O)Nc3ccc4c(c3)OCO4)cc2)n1 | 12.7% |
| COc1ccc(CCNC(=O)CCc2nc3sc4c(c3c(=O)[nH]2)CCCC4)cc1 | -1.73% |
| CCCCC(CC)COC(=O)CCCCC(=O)OCC(CC)CCCC (configuration not stated) | 12.3% |
| CCCCC(CC)CO (configuration not stated) | -4.02% |
| Cc1csc(NC(=O)c2cccs2)n1 | -0.19% |
| Nc1ccc2nonc2c1[N+](=O)[O-] | -0.05% |
| Nc1cc(N2CCCCCC2)c2nonc2c1[N+](=O)[O-] | -8.43% |
| COc1cccc2sc(N(CCN(C)C)C(=O)/C=C/c3cccs3)nc12 | 8.94% |
| Cc1cccc2sc(N(CCN(C)C)C(=O)/C=C/c3cccs3)nc12 | 51.5% |

| SMILES | inhibition |
| --- | --- |
| CN(CC(=O)Nc1ccc(S(=O)(=O)N2CCCC2)cc1)Cc1ccc(Cl)cc1Cl | -3.94% |
| O=C(CCC(=O)N(CC(=O)NC1CCCC1)Cc1ccc(F)cc1)Nc1nccs1 | 7.88% |
| O=C(NC1CC1)c1cccc(S(=O)(=O)Nc2ccccc2F)c1 | -4.2% |
| CCN(CC)c1ccc(/C=N/Nc2nc3ccccc3[nH]2)c(O)c1 | 19.6% |
| CCN(CC)c1ccc2cc(-c3nc4ccccc4[nH]3)c(=O)oc2c1 | 4.76% |
| O=c1c2oc3ccccc3c2[nH]c(=S)n1-c1ccc(F)cc1 | 0.38% |
| Cc1ccc(C2Oc3ccccc3C3=C2C(c2cccs2)n2ncnc2N3)cc1 (configuration not stated) | 55.2% |
| Fc1ccc(C2C3=C(Nc4ncnn42)c2ccccc2OC3c2ccncc2)cc1 (configuration not stated) | -5.07% |
| C/C=C\C=C\C(=O)N1CC2(CC(c3cccc(NC(=O)COc4ccc(Cl)cc4)c3)=NO2)C[C@H]1C(N)=O (some centres not stated) | 23.8% |
| COc1cccc(C(=O)C2CCCN(Cc3ccccn3)C2)c1 (configuration not stated) | 33.9% |
| COc1c(C)cc(C(=O)C2CCCN(Cc3ccc(Oc4ncccn4)cc3)C2)cc1C (configuration not stated) | 7.33% |
| COc1ccc(N2CCN(CCNC(=O)c3ccc(NC(=O)C4CCCO4)cc3)CC2)cc1 (configuration not stated) | -2.8% |
| CC1CCN(C2=NC(=O)/C(=C/c3cn[nH]c3-c3ccccc3)S2)CC1 | 12.8% |
| O=C1N=C(N2CCCC2)S/C1=C\c1cn[nH]c1-c1ccccc1 | -6.16% |
| CCOC(=O)c1[nH]c2c(c1-c1ccccc1)C(=O)CC(c1ccccc1)C2 (configuration not stated) | 3.2% |
| Nc1nc2ccccc2n1CCN1CCCC1 | -1.87% |
| CC(C)(C)c1ccc(C(=O)O)c(C(=O)c2ccccc2)c1 | -4.75% |
| Brc1cnc2nc(SC/C=C/c3ccccc3)[nH]c2c1 | -5.71% |
| COc1cccc(C(=O)NCC2CCN(c3ccc(S(=O)(=O)N4CCOCC4)cc3)CC2)c1 | -13.8% |
| COc1ccccc1C(=O)NCC1CCN(c2ccc(S(=O)(=O)N3CCOCC3)cc2)CC1 | 2.24% |
| CC(=O)NS(=O)(=O)c1ccc(NS(=O)(=O)c2ccccc2[N+](=O)[O-])cc1 | 3.53% |
| CCCCNC(=O)CN(c1cc(C(F)(F)F)ccc1Cl)S(C)(=O)=O | -6.63% |
| CCN(CC)CCCC(C)NC(=O)c1ccc(C(F)(F)F)cc1 (configuration not stated) | -7.51% |
